The list is not random: actives were taken first. Their share in the collection is about 4.8%.
hgDAF-12 ag: H. glycines DAF-12 receptor agonists, primary screen, cell-based, luminescence, HEK293, GAL4 fusion, UAS-luciferase | Nuclear hormone receptor DAF-12 (Heterodera glycines), GAL4 fusion | HEK293 GAL4-hgDAF12 UAS-luciferase reporter, agonist luminescence; normalized to butyrate control | AID 687014, 2013 | 370,000 compounds, 1.8% hits | activation, % at 6.8 µM;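 active means activation above a cutoff set at the mean of all screened compounds plus 3 SD, cut at about 10% in these data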
ssDAF-12 act: S. stercoralis DAF-12 nuclear receptor activators, primary screen, cell-based, luminescence, HEK293, GRIP1 co-expression, lit1-tk-luc; Nuclear hormone receptor DAF-12 (Strongyloides stercoralis); HEK293 ssDAF-12/GRIP1 lit1-tk-luc reporter; % of 3 µM dafachronic acid response; activation, % at 6.8 µM; 370,000 compounds, 1% hits;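 active means activation above the mean over all tested compounds plus 3 SD, cut at about 0.9% in these data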
DAX1 inh-1: DAX1 (NR0B1) inhibitors, primary screen, cell-based, HEK293, Gal4-DAX1, luciferase luminescence; inhibition, % at 6.75 µM; 340,000 compounds, 0.99% hits; HEK293 Gal4-DAX1 luciferase reporter; Nuclear receptor subfamily 0 group B member 1 (Homo sapiens), P51843; AID 504766, 2011;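 active means inhibition above the mean over all tested compounds plus 3 SD, cut at about 4.2% in these data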;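 further: inhibition shows as a rise in luminescence from relieved DAX1 repression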
Target sequence (P51843 207-470 limits assumed): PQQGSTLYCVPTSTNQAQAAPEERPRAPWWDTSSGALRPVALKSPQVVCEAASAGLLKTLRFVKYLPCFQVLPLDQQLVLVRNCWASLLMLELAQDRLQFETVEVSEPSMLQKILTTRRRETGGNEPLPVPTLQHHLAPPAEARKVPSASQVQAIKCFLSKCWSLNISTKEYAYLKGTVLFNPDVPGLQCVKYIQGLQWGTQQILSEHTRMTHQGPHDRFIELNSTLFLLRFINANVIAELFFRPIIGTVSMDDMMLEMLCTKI
DAX1 inh-2: DAX1 (NR0B1) inhibitors on StAR promoter, primary screen, cell-based, luminescence, SF-1 (NR5A1), full-length DAX-1; inhibition, % at 6.8 µM; HEK293T StAR-luciferase reporter, SF-1/DAX-1 repression relief; 370,000 compounds, 1.1% hits;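 active means inhibition above the mean over all tested compounds plus 3 SD, cut at about 3.6% in these data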;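 further: higher inhibition means more luminescence from relief of DAX-1 repression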
hcDAF12 agonist: H. contortus DAF-12 nuclear receptor activators, primary screen, cell-based, luminescence, HEK293, lit1-tk-luc reporter. HEK293 hcDAF-12 lit1-tk-luc reporter; 0% DMSO, 100% Δ7-dafachronic acid. activation, % at 6.8 µM. 370,000 compounds, 1.4% hits. AID 652067, 2013;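 active means activation above the mean of all tested compounds plus 3 SD, cut at about 5.5% in these data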
Rev-erbA mod: modulators of Rev-erb alpha DNA binding, primary screen, biochemical, FITC-DNA, fluorescence polarization, uHTS | activity, % at 10 µM | AID 1259318, 2017 | Rev-erbα–FITC-DNA binding, 90 min | 370,000 compounds, 0.79% hits;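 active means activity above about 14%, limit read from the data; passing the limit was not always enough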
LXRb hcDAF ctr: LXR agonists, Gal4 luciferase reporter, confirmation, counter-screen for hcDAF-12 agonist project, cell-based, luminescence, HEK293, H. contortus campaign | shares compounds with hcDAF12 agonist | HEK293 Gal4-LXR tk-luc reporter, 24 h; normalized: DMSO 0%, positive control 100% | activation, % at 6.8 µM | 3,400 tested, under 10 active | AID 743027, 2013;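 active means mean percent activation of the reporter above a cutoff set as the average over tested compounds plus their standard deviation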
Target sequence (P55055 whole entry, looked up, the tested form may be a part): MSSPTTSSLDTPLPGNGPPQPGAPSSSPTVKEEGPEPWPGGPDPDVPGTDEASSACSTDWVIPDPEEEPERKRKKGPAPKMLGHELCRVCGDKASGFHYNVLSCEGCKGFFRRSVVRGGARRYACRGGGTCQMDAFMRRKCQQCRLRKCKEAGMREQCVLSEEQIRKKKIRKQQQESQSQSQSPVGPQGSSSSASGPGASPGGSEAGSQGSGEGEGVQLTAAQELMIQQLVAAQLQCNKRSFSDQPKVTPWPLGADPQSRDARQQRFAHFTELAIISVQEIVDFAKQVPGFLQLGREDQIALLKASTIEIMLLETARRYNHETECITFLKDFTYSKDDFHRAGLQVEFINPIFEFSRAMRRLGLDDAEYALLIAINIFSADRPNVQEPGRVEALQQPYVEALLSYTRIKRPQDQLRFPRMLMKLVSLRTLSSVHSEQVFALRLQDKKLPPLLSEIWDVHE
hcDAF12 ag: H. contortus DAF-12 receptor agonists, confirmation, cell-based, luminescence, HEK293, lit1-tk-luc, triplicate; HEK293 hcDAF-12 lit1-tk-luc reporter; % of Δ7-dafachronic acid response; activation, % at 6.8 µM; shares compounds with hcDAF12 agonist; 3,400 compounds, 61% hits;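 active means mean activation across triplicate tests above the threshold derived from the earlier primary screen, cut at about 5.5% in these data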
hgDAF12 ag: H. glycines DAF-12 receptor agonists, confirmation, cell-based, luminescence, HEK293, GAL4-LBD fusion; shares compounds with hgDAF-12 ag; HEK293 GAL4-hgDAF12 luciferase reporter, agonist mode; percent of butyrate response; activation, % at 6.8 µM; 3,300 compounds, 80% hits; AID 743050, 2013;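 active means mean activation over triplicate wells above the hit cutoff derived from the earlier primary screen, cut at about 11% in these data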
LXRb DAF12 ctr: LXR agonists, Gal4 luciferase reporter, confirmation, counter-screen for hgDAF-12 agonist project, cell-based, luminescence, HEK293, H. glycines campaign; 24 h; activation, % at 6.8 µM; 3,300 tested, under 10 active; shares compounds with hgDAF-12 ag;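 active means mean activation of the triplicate above a set limit carried over from the primary screen, none filed active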
Large screens that a line does not name were inactive (follow-up assays come after a bar, where shown).

O=C(Nc1ccccc1)Nc1cccc2cccnc12	hgDAF-12 ag 15.2, ssDAF-12 act 1.8, hcDAF12 agonist 9.0 | LXRb hcDAF ctr inactive | hcDAF12 ag 8.6 | hgDAF12 ag 16.5 | LXRb DAF12 ctr inactive
Cc1cc(/C(N)=N/OC(=O)c2ccccc2Cl)no1	hgDAF-12 ag 14.4, ssDAF-12 act 1.2, hcDAF12 agonist 13.4 (no result: DAX1 inh-1) | LXRb hcDAF ctr inactive | hcDAF12 ag 9.6 | hgDAF12 ag 17.0 | LXRb DAF12 ctr inactive
Cc1ccc(C(=O)Nc2ccc3ccccc3n2)cc1	hgDAF-12 ag 15.2, ssDAF-12 act 2.7, hcDAF12 agonist 8.2 | LXRb hcDAF ctr inactive | hcDAF12 ag 8.4 | hgDAF12 ag 21.1 | LXRb DAF12 ctr inactive
CC(C)C1C(=O)N(Cc2cn(CC3CCCCC3)nn2)CCS(=O)(=O)N1Cc1ccc(-c2ccc(Cl)cc2)cc1 (stereo not drawn)	none
O=C(CN1CCCc2ccccc21)NCc1ccc(Cl)cc1	none (no result: DAX1 inh-1)
O=C(Nc1ccc2ccccc2n1)c1ccccc1Br	hgDAF-12 ag 18.8, ssDAF-12 act 3.8, hcDAF12 agonist 16.3 | LXRb hcDAF ctr inactive | hcDAF12 ag 9.5 | hgDAF12 ag 18.2 | LXRb DAF12 ctr inactive
COc1ccc(-c2noc(COc3ccc(C)c(C)c3)n2)cc1OC	none
O=C(NC1CCCCN(Cc2ccc(Cl)cc2)C1=O)C(c1ccccc1)c1ccccc1 (stereo not drawn)	none (no result: DAX1 inh-1)
Cc1cc(C(=O)Nc2ccc3ccccc3c2)oc1C	hgDAF-12 ag 19.0, hcDAF12 agonist 7.3 | LXRb hcDAF ctr inactive | hcDAF12 ag 6.9 | hgDAF12 ag 19.2 | LXRb DAF12 ctr inactive
Cc1ccc(NC(=O)c2cccc3cccnc23)cc1	hgDAF-12 ag 16.7, ssDAF-12 act 2.7, hcDAF12 agonist 8.8 | LXRb hcDAF ctr inactive | hcDAF12 ag 10.2 | hgDAF12 ag 18.6 | LXRb DAF12 ctr inactive
O=[N+]([O-])c1ccc(-c2cn(-c3ccc(Cl)cc3)cn2)cc1	none (no result: DAX1 inh-1)
Cc1cc(C(=O)Nc2ccc3ccccc3c2)c(C)o1	hgDAF-12 ag 18.2, ssDAF-12 act 1.7, hcDAF12 agonist 8.5 | LXRb hcDAF ctr inactive | hcDAF12 ag 10.9 | hgDAF12 ag 21.3 | LXRb DAF12 ctr inactive
COc1ccc(/C=N\NC(=O)Cc2cccs2)c(OC)c1OC	none (no result: DAX1 inh-1)
Cc1c(C)c2ccc(OCC(=O)Nc3ccccn3)cc2oc1=O	none
CCCc1cc(-c2ccc3c(c2)COc2c4ccccc4nn2-3)on1	none
COC(=O)c1cc(-c2ccc(Br)cc2)on1	none
Cc1ccc(C(=O)Nc2ncc(C)s2)s1	hgDAF-12 ag 17.4, hcDAF12 agonist 6.8 | LXRb hcDAF ctr inactive | hcDAF12 ag 6.3 | hgDAF12 ag 17.5 | LXRb DAF12 ctr inactive
O=C(O)C1=C(CSc2nnnn2CS(=O)(=O)O)CS[C@@H]2[C@@H](NC(=O)[C@H](O)c3ccccc3)C(=O)N12	none (no result: hgDAF-12 ag, ssDAF-12 act, DAX1 inh-1, DAX1 inh-2, hcDAF12 agonist)
CCCc1nnc(SCC(=O)N2CCCCC2C)n1CC1CCCO1 (stereo not drawn)	none
CCN(CC)S(=O)(=O)c1ccc(C(=O)OCC(=O)Nc2ccc(-c3nc4ccc(C)cc4s3)cc2)cc1	hgDAF-12 ag 14.3, DAX1 inh-2 4.0, hcDAF12 agonist 7.6 | LXRb hcDAF ctr inactive | hcDAF12 ag 8.9 | hgDAF12 ag 22.6 | LXRb DAF12 ctr inactive
COc1ccc2cc(C(=O)N3CCc4ccccc43)[nH]c2c1	hgDAF-12 ag 19.1, ssDAF-12 act 1.6, hcDAF12 agonist 14.4 | LXRb hcDAF ctr inactive | hcDAF12 ag 12.5 | hgDAF12 ag 23.9 | LXRb DAF12 ctr inactive
Cc1ccc(NC(=O)c2ccccc2O)cc1	hgDAF-12 ag 19.6, ssDAF-12 act 2.1, hcDAF12 agonist 10.3 | LXRb hcDAF ctr inactive | hcDAF12 ag 8.3 | hgDAF12 ag 17.0 | LXRb DAF12 ctr inactive
Cc1ccc(COc2ccc(C)nc2[N+](=O)[O-])cc1	hgDAF-12 ag 13.9, hcDAF12 agonist 9.6 (no result: DAX1 inh-1) | LXRb hcDAF ctr inactive | hcDAF12 ag 7.3 | hgDAF12 ag 14.3 | LXRb DAF12 ctr inactive
COc1cc(OC)c(NC(=O)c2ccccc2F)cc1Cl	none
COC[C@@H]1CCCN1c1ccc2c(c1)O[C@@H]1CCN(C1)S2(=O)=O	none (no result: DAX1 inh-1)
Oc1ccccc1-c1cc(-c2cccc(F)c2)n[nH]1	hgDAF-12 ag 23.6, ssDAF-12 act 2.4, DAX1 inh-2 4.4, hcDAF12 agonist 21.0 | LXRb hcDAF ctr inactive | hcDAF12 ag 15.7 | hgDAF12 ag 27.2 | LXRb DAF12 ctr inactive
CC(C)C(C(=O)NCc1ccccc1)N1CCN(CCN2CCOCC2)CC1 (stereo not drawn)	none (no result: DAX1 inh-1)
O=C(Nc1ccccc1)C1COc2ccccc2O1 (stereo not drawn)	none
O=C(Nc1ccc2ccccc2n1)c1ccccc1	hgDAF-12 ag 19.7, ssDAF-12 act 1.1, hcDAF12 agonist 13.2 | LXRb hcDAF ctr inactive | hcDAF12 ag 12.2 | hgDAF12 ag 20.8 | LXRb DAF12 ctr inactive
Brc1ccc(-n2cnc(-c3ccccc3)c2)cc1	hgDAF-12 ag 20.5, DAX1 inh-1 5.4, hcDAF12 agonist 7.2 | LXRb hcDAF ctr inactive | hcDAF12 ag inactive | hgDAF12 ag 20.5 | LXRb DAF12 ctr inactive

Compound activity from PubChem BioAssay.
